Measured values as given in PubChem BioAssay.
Results with a measured potency or affinity are listed apart. Calls of active or inactive are those of the source. Unless noted, cut-off not given; nearly all actives show IC50 up to about 0.98 µM.

Each molecule was assayed against Calcium-dependent protein kinase 1 (Plasmodium falciparum (isolate 3D7)) (UniProt P62344) (assay: PfCDPK1 kinase inhibitors, biochemical, TCAMS library (AID 1159585;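 further: inhibitors leave more ATP so luminescence rises with inhibition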)). Conditions: recombinant PfCDPK1, Kinase-Glo ATP depletion luminescence.
Calcium-dependent protein kinase 1 (Plasmodium falciparum (isolate 3D7)), sequence (P62344 whole entry, looked up): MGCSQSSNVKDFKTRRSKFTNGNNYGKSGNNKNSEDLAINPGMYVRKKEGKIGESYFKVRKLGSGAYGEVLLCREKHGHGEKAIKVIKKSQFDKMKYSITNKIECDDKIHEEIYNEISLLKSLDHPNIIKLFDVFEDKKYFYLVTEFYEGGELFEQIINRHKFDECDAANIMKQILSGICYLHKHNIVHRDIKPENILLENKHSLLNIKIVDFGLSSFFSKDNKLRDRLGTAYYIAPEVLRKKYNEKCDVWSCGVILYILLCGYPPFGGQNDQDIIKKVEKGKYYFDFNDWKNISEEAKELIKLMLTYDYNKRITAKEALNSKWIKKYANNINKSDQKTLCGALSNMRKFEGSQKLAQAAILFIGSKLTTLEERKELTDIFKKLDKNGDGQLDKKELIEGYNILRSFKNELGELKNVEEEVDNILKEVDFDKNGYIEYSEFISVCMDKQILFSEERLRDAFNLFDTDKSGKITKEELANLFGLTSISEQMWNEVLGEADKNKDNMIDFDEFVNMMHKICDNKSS

outcome, inactive:
N#Cc1ccc2c(c1)CN(C1CCC(NC(=O)c3cc(-c4ccc(Cl)cc4)cs3)CC1)CCC2 (stereo not drawn), O=C(Nc1ccc(-c2nc3ccccc3[nH]2)cc1)C1CCN(Cc2ccc(F)cc2)CC1, OC(CNCCCCCCNCC(O)c1ccc(Cl)c(Cl)c1)c1ccc(Cl)c(Cl)c1 (stereo not drawn), S=C(NCCc1ccccc1)Nc1ccc2ncsc2c1, COc1ccc2ncc(C#N)c(CCN3CCC(NCc4ccc5c(c4)OCCO5)CC3)c2c1, CN(C)c1nc2cc(-n3cnc4cc(-c5ccc(Cl)cc5)sc4c3=O)ccc2n1CCCN1CCCC1, CCOc1ccc(-c2nonc2NC(=O)c2ccccc2F)cc1OCC, Nc1cccc(CNCc2cccc(-c3cccc(-c4nc5ccc(C(F)(F)F)cc5[nH]4)c3)c2)c1, CN(C)CCOc1ccc(/C(=C(/CCCn2ccnc2)c2ccccc2)c2ccc(O)cc2)cc1, N#Cc1ccc(NC(=NC2CCCc3ccccc32)Nc2ccc(-c3ccccc3)cc2)c(O)c1 (stereo not drawn), Cc1ccc(NC(=O)Nc2ccc(Cl)c(C(F)(F)F)c2)cc1-c1ccc(C(=O)Nc2ccncc2)cc1, COc1cc2nc(Nc3ccc(N4CCOCC4)cc3)nc(N)c2cc1OC, COc1ccc(CNC2CCN(C)CC2)cc1-c1ccc(S(=O)(=O)NCC2CCCO2)s1 (stereo not drawn), COc1ccc2nccc([C@@H](O)CN3CCC(NC(=O)C(=Cc4ccc(C#N)cc4)c4ccc(-c5ccccc5)cc4)CC3)c2c1, Cc1ccc(C(=O)Nc2cccc(CN3CCCN(Cc4ccc(O)cc4)CC3)c2)s1, FC(F)(F)c1ccc2nc(-c3ccc(-c4ccc(CNCCN5CCNCC5)cc4)s3)[nH]c2c1, O=C(NCCN1CCOCC1)c1ccc(O)c(-c2cccc(C(F)(F)F)c2)c1, CCc1nonc1NC(=O)c1oc2c(C)c(C)ccc2c1C, CCc1cn2c3c(cc(C(=O)N[C@@H](Cc4ccccc4)[C@H](O)CNCc4ccc(C)cc4)cc13)N(C)S(=O)(=O)CC2, CCc1cccc2c(C#N)cn(CC(=O)NCCc3ccccc3)c12, CN(C)c1ccc(CN2CCC(NC(=O)c3ccc(-c4cccc(C(F)(F)F)c4)s3)CC2)cc1, CN(C)CCOc1cc(NC(=O)Nc2ccc(-c3ccncc3)c(Cl)c2)ccc1I, FC(F)(F)c1cccc(CNCC2CCN(Cc3ccc4c(c3)OCO4)CC2)c1, CN1c2ccccc2Sc2cc(CNCCSCCNCc3ccc4c(c3)Sc3ccccc3N4C)ccc21, CCc1c(C)nc(-n2nc(C)cc2NC(=O)CCc2ccccc2)[nH]c1=O, CCc1ccc(-c2cnc(N)c3cc(-c4ccnc(N)n4)ccc23)cc1, COc1cc(SC)c(Br)cc1-c1nc2ccncc2[nH]1, COc1cccc(C2(c3cccc(OC)c3)N=C(N)N(CCCc3ccccc3)C2=O)c1, COc1cccc(CNc2ncc(-c3ccsc3)c(-c3nccs3)n2)c1, COc1cc(C(=O)Nc2cccc(-c3cn4cccc(C)c4n3)c2)cc(OC)c1OC, Cc1cccc2[nH]c(-c3ccc(-c4cccc(CNCCN5CCNCC5)c4)cc3)nc12, Cc1c(NCCCNCc2cc(Cl)cc(Cl)c2Cl)[nH]c2ccccc2c1=O, CC1CCC2(CC1)N=C(N)N=C(N)N2OCc1ccc(Br)c2ccccc12 (stereo not drawn), Cc1cc(NC(=O)Nc2ccc(Cl)cc2F)c2ccccc2n1, COc1ccc(NCc2cccc(-c3cccc(CNCCc4ccccc4)c3)c2)cc1, CCC(=O)N(c1ccccc1)C1CCN(CCCC(NC(=O)c2cc(C(F)(F)F)cc(C(F)(F)F)c2)c2ccc(Cl)c(Cl)c2)CC1 (stereo not drawn), N#Cc1ccc(NC(=O)c2ccc(C(=O)NCCCCN3CCC(c4ccc5c(c4OCCOC4CCCCO4)CCCC5)CC3)cc2)cc1 (stereo not drawn), O=c1cc(NCCCNCc2ccc(C(F)(F)F)c(F)c2)[nH]c2ccccc12, CN1CCN(CCCN(Cc2ccc(-c3ccc(CNCc4ccc5c(c4)OCO5)cc3)cc2)C(=O)Nc2ccccc2)CC1

Each molecule was assayed against Plasmodium falciparum protein kinase 6 (PK6, PF3D7_1337100) (UniProt Q8IDW1) (assay: PfPK6 kinase inhibitors, biochemical, TCAMS library (AID 1159586; call rule not given here)). Conditions: recombinant PfPK6, Kinase-Glo ATP depletion luminescence.
Plasmodium falciparum protein kinase 6 (PK6, PF3D7_1337100), sequence (Q8IDW1 1-305): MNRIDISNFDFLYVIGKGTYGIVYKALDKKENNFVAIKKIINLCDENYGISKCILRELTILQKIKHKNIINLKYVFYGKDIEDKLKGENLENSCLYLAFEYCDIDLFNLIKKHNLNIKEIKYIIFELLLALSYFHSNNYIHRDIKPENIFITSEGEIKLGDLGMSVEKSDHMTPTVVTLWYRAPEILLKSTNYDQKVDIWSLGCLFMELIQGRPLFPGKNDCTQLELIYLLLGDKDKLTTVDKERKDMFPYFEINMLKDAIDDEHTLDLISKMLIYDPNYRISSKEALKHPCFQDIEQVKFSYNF

outcome, inactive:
N#Cc1ccc2c(c1)CN(C1CCC(NC(=O)c3cc(-c4ccc(Cl)cc4)cs3)CC1)CCC2 (stereo not drawn), O=C(Nc1ccc(-c2nc3ccccc3[nH]2)cc1)C1CCN(Cc2ccc(F)cc2)CC1, OC(CNCCCCCCNCC(O)c1ccc(Cl)c(Cl)c1)c1ccc(Cl)c(Cl)c1 (stereo not drawn), S=C(NCCc1ccccc1)Nc1ccc2ncsc2c1, COc1ccc2ncc(C#N)c(CCN3CCC(NCc4ccc5c(c4)OCCO5)CC3)c2c1, CN(C)c1nc2cc(-n3cnc4cc(-c5ccc(Cl)cc5)sc4c3=O)ccc2n1CCCN1CCCC1, CCOc1ccc(-c2nonc2NC(=O)c2ccccc2F)cc1OCC, Nc1cccc(CNCc2cccc(-c3cccc(-c4nc5ccc(C(F)(F)F)cc5[nH]4)c3)c2)c1, CN(C)CCOc1ccc(/C(=C(/CCCn2ccnc2)c2ccccc2)c2ccc(O)cc2)cc1, N#Cc1ccc(NC(=NC2CCCc3ccccc32)Nc2ccc(-c3ccccc3)cc2)c(O)c1 (stereo not drawn), Cc1ccc(NC(=O)Nc2ccc(Cl)c(C(F)(F)F)c2)cc1-c1ccc(C(=O)Nc2ccncc2)cc1, COc1cc2nc(Nc3ccc(N4CCOCC4)cc3)nc(N)c2cc1OC, COc1ccc(CNC2CCN(C)CC2)cc1-c1ccc(S(=O)(=O)NCC2CCCO2)s1 (stereo not drawn), COc1ccc2nccc([C@@H](O)CN3CCC(NC(=O)C(=Cc4ccc(C#N)cc4)c4ccc(-c5ccccc5)cc4)CC3)c2c1, Cc1ccc(C(=O)Nc2cccc(CN3CCCN(Cc4ccc(O)cc4)CC3)c2)s1, FC(F)(F)c1ccc2nc(-c3ccc(-c4ccc(CNCCN5CCNCC5)cc4)s3)[nH]c2c1, O=C(NCCN1CCOCC1)c1ccc(O)c(-c2cccc(C(F)(F)F)c2)c1, CCc1nonc1NC(=O)c1oc2c(C)c(C)ccc2c1C, CCc1cn2c3c(cc(C(=O)N[C@@H](Cc4ccccc4)[C@H](O)CNCc4ccc(C)cc4)cc13)N(C)S(=O)(=O)CC2, CCc1cccc2c(C#N)cn(CC(=O)NCCc3ccccc3)c12, CN(C)c1ccc(CN2CCC(NC(=O)c3ccc(-c4cccc(C(F)(F)F)c4)s3)CC2)cc1, CN(C)CCOc1cc(NC(=O)Nc2ccc(-c3ccncc3)c(Cl)c2)ccc1I, FC(F)(F)c1cccc(CNCC2CCN(Cc3ccc4c(c3)OCO4)CC2)c1, CN1c2ccccc2Sc2cc(CNCCSCCNCc3ccc4c(c3)Sc3ccccc3N4C)ccc21, CCc1c(C)nc(-n2nc(C)cc2NC(=O)CCc2ccccc2)[nH]c1=O, CCc1ccc(-c2cnc(N)c3cc(-c4ccnc(N)n4)ccc23)cc1, COc1cc(SC)c(Br)cc1-c1nc2ccncc2[nH]1, COc1cccc(C2(c3cccc(OC)c3)N=C(N)N(CCCc3ccccc3)C2=O)c1, COc1cccc(CNc2ncc(-c3ccsc3)c(-c3nccs3)n2)c1, COc1cc(C(=O)Nc2cccc(-c3cn4cccc(C)c4n3)c2)cc(OC)c1OC, Cc1cccc2[nH]c(-c3ccc(-c4cccc(CNCCN5CCNCC5)c4)cc3)nc12, Cc1c(NCCCNCc2cc(Cl)cc(Cl)c2Cl)[nH]c2ccccc2c1=O, CC1CCC2(CC1)N=C(N)N=C(N)N2OCc1ccc(Br)c2ccccc12 (stereo not drawn), Cc1cc(NC(=O)Nc2ccc(Cl)cc2F)c2ccccc2n1, COc1ccc(NCc2cccc(-c3cccc(CNCCc4ccccc4)c3)c2)cc1, CCC(=O)N(c1ccccc1)C1CCN(CCCC(NC(=O)c2cc(C(F)(F)F)cc(C(F)(F)F)c2)c2ccc(Cl)c(Cl)c2)CC1 (stereo not drawn), N#Cc1ccc(NC(=O)c2ccc(C(=O)NCCCCN3CCC(c4ccc5c(c4OCCOC4CCCCO4)CCCC5)CC3)cc2)cc1 (stereo not drawn), O=c1cc(NCCCNCc2ccc(C(F)(F)F)c(F)c2)[nH]c2ccccc12, CN1CCN(CCCN(Cc2ccc(-c3ccc(CNCc4ccc5c(c4)OCO5)cc3)cc2)C(=O)Nc2ccccc2)CC1
